High-throughput results: PubChem BioAssay, The Scripps Research Institute Molecular Screening Center
Most compounds without a hit are left out; they make up all but 3.4% or so of the library.
PAFAH1B3 FP inh = PAFAH1B3 (human) inhibition; inhibition, % at 3.39 µM; recombinant PAFAH1B3, FP-rhodamine probe, fluorescence polarization; AID 492972; 340,000 tested, 0.28% active;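 active = inhibition above the screen-wide average of all tested compounds plus 3 SD, cut at about 25% in these data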
pPAFAH FP inh = pPAFAH (human) enzyme inhibition. Q13093. recombinant pPAFAH, FP-rhodamine probe fluorescence polarization. inhibition, % at 3.39 µM. 330,000 tested, 1.5% active;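 active = inhibition above the mean inhibition across the screen plus 3 SD, cut at about 25% in these data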;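 note: inhibitors block binding of the rhodamine activity-based probe so polarization drops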
PAFAH1B2 FP inh = inhibitors of human PAFAH1B2; P68402; recombinant PAFAH1B2, FP-rhodamine activity probe, fluorescence polarization; inhibition, % at 3.39 µM; 340,000 tested, 1.2% active; AID 492953;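 active = inhibition above the mean of all tested compounds plus 3 SD, cut at about 24% in these data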
PP5 primary = PP5 (human) phosphatase inhibition. purified PP5c, OMFP substrate fluorescence. inhibition, % at 6.7 µM. 320,000 tested, 0.18% active. AID 1987;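 active = inhibition above the campaign's mean inhibition across all tested compounds plus 3 SD, cut at about 9.5% in these data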
PP1 counter = blocks human PP1-alpha phosphatase, a PP5 counter-screen; 320,000 tested, 0.9% active; purified PP1alpha, OMFP fluorescence; P62136; inhibition, % at 6.7 µM; AID 2235;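 active = inhibition above the mean inhibition of all tested compounds plus 3 SD, computed separately for each screening campaign, cut at about 15% in these data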
Target sequence (P62136 whole entry, looked up): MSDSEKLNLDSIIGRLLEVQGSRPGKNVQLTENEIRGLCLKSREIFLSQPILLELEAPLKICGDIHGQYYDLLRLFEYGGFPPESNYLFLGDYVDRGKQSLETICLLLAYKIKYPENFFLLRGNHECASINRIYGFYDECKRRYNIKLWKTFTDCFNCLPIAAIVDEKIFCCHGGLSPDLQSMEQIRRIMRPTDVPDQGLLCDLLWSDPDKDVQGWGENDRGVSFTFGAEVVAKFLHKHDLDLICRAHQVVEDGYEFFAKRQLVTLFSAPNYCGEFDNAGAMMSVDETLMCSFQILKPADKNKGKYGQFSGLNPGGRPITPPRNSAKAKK
PAFAH2 inh = inhibitors of human PAFAH2; 340,000 tested, 0.99% active; AID 492956; inhibition, % at 3.39 µM; recombinant PAFAH2, FP-rhodamine activity probe, fluorescence polarization; Q99487;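 active = inhibition above the mean over all tested compounds plus 3 SD, cut at about 30% in these data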;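 note: inhibitors block probe labeling of enzyme so polarization drops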
PAFAH2 confirm = confirmation of human PAFAH2 inhibitors. 2,300 tested, 65% active. shares compounds with PAFAH2 inh. inhibition, % at 3.39 µM. recombinant PAFAH2, FP-rhodamine activity probe, fluorescence polarization;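 active = mean inhibition over three repeats above a set limit taken from the earlier primary screen, cut at about 30% in these data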;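 note: inhibitor blocks binding of rhodamine activity probe so polarization falls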
Hits are given with their value; - = inactive; . = not tested or not shown.

SMILES	PAFAH1B3 FP inh	pPAFAH FP inh	PAFAH1B2 FP inh	PP5 primary	PP1 counter	PAFAH2 inh	PAFAH2 confirm
COc1ccc(C(=O)OCC(=O)NC(C)CCc2ccccc2)c(OC)c1 (stereo unspecified)	-	-	-	-	-	48.5	-
CC1CCCCC1NC(=O)COC(=O)c1ccc2c(c1)NC(=O)CS2 (stereo unspecified)	-	-	-	.	.	85.6	76.9
COc1ccccc1NC(=O)COC(=O)C12CC3CC(CC(Cl)(C3)C1)C2	-	-	-	-	-	-	.
COc1ccc(Cl)cc1NC(=O)CN(C)C(=O)c1cn2ccccc2n1	-	-	-	-	-	-	.
O=C(N/N=C/c1ccc(O)c(O)c1)N/N=C/c1ccc(O)c(O)c1	-	.	-	.	.	31	-
COc1cc(C(=O)OCC(=O)NC2CC2)ccc1OCCC(C)C	-	-	-	-	-	71	68
OC(c1nc2ccccc2[nH]1)C(O)c1nc2ccccc2[nH]1 (stereo unspecified)	-	-	-	-	-	-	.
CC(NC(=O)COC(=O)C1CC1C)c1cccc(Cl)c1 (stereo unspecified)	-	-	-	.	.	36.1	-
CC(=O)c1ccc(N2CCN(C(=O)CCC(=O)Nc3ccc4nc(N5CCN(C)CC5)cc(C)c4c3)CC2)cc1	-	-	-	-	-	-	.
C[C@@H]1NC(=O)c2cc([N+](=O)[O-])cc(I)c2OCC[C@@H](C(N)=O)NC(=O)[C@H](CCCCN)NC1=O	-	-	-	-	-	-	.
O=C(COC(=O)c1ccccc1Br)NCc1cccs1	-	-	-	.	.	-	.
Cc1nc(NC(=O)COC(=O)CCC(=O)c2cccs2)c(Cl)cc1Cl	-	-	-	-	-	-	.
CCS(=O)(=O)Nc1cccc(C(=O)O)c1	.	-	.	-	-	.	.
CCN1CCN(Cc2c(O)ccc3c2O/C(=C\C=C\c2ccccc2)C3=O)CC1	-	-	-	-	-	36	32
CCS(=O)(=O)N1Cc2ccccc2CC1C(=O)Nc1nnc(SCc2c(Cl)cccc2Cl)s1 (stereo unspecified)	-	-	-	-	17.4	51.6	35.3
Cc1csc(=O)n1CCC(=O)OCC(=O)c1ccc(Br)cc1	-	-	-	-	-	-	.
Cc1nnc(SCC(=O)Nc2cc(S(=O)(=O)N3CCOCC3)ccc2C)s1	-	.	-	.	.	-	.
COc1ccc(CCNC(=O)COC(=O)/C=C/c2cc(OC)ccc2OC)cc1	-	-	-	.	.	31.6	-
O=C(Cc1ccc(Cl)cc1)Nc1ccc(N2CCCC2)cc1	-	-	-	-	-	-	.
CC1=NN(c2ccccc2)C(=O)/C1=C\c1ccc(Br)s1	-	-	-	-	-	32.8	-
COc1ccccc1C/C(N)=N/OC(=O)c1ccco1	-	-	-	-	-	58	62
CCCc1ccc(-c2cc(C(=O)NN3CCOCC3)c3ccccc3n2)cc1	-	-	-	-	-	-	.
COc1ccccc1/C=C/c1nc2ccc(OC(C)=O)cc2c(=O)o1	-	-	-	-	-	78	67
O=[N+]([O-])c1ccc(O)c(N=Cc2sc3ccccc3c2O)c1	-	-	-	-	-	32.9	-
CC(NC(=O)C(NS(=O)(=O)c1cccs1)C(C)C)c1ccc(S(N)(=O)=O)cc1 (stereo unspecified)	-	-	-	-	-	-	.
SMILES	PAFAH1B3 FP inh	pPAFAH FP inh	PAFAH1B2 FP inh	PP5 primary	PP1 counter	PAFAH2 inh	PAFAH2 confirm
CSc1ccccc1NC(=O)C1CC(c2ccccc2Cl)=NO1 (stereo unspecified)	-	-	-	-	-	-	.
O=C(O)c1ccc(/C=N\Nc2ccc(S(=O)(=O)N3CCOCC3)cc2[N+](=O)[O-])cc1	-	-	-	-	-	-	.
CC(NC(=O)COC(=O)C1CCCCC1)c1ccccc1 (stereo unspecified)	-	-	-	.	.	35.6	-
CCN(CC)S(=O)(=O)c1ccc(/C=C/C(=O)OCC(=O)NCc2cccs2)cc1	-	-	-	-	-	93.0	80.0
O=C(Nc1cc(Cl)ccc1O)C1CC(c2ccccc2Cl)=NO1 (stereo unspecified)	-	.	-	.	.	32.8	-
O=c1oc(-c2ccccc2)nc2sc3c(c12)CCCC3	-	-	-	-	-	49	37
O=C1NC(Cc2ccccc2)c2nc3ccccc3c(=O)n2-c2cc(Cl)ccc21 (stereo unspecified)	.	-	.	-	-	.	.
